aSyn UTR act = Activators via SNCA 5'UTR binding, MLPCN. alpha-synuclein 5'UTR reporter, activators screen. activity score, % (tested at 7.5 µM), hits read low. 7.1% of 300,000 active; in the data active = activity score below about -60%
Large screens that a line does not name were inactive. Shown is part of a subset that was picked to be rich in hits.

O=C(NCCC1=CCCCC1)c1ccc([N+](=O)[O-])cc1	aSyn UTR act -147
N/C(=N\OC(=O)c1cccc2ccccc12)c1cccnc1	aSyn UTR act -184
Oc1ccc(/C=C/c2ccnc3ccccc23)cc1	aSyn UTR act -112.4
Cc1noc(C(=O)Nc2cccc(Cl)c2)c1Cl	aSyn UTR act -79
O=c1c2c3c(sc2nc2n1CCCCC2)C(O)CCC3 (stereo unspecified)	aSyn UTR act -85
CCC(=O)NCCc1nc2cc(NC(=O)c3ccccc3Cl)ccc2n1C	aSyn UTR act -78
Cn1cnnc1SCc1ccc(-c2ccc(Br)cc2)o1	aSyn UTR act -72.4
c1ccc2nc3c(nc2c1)c1ccccc1n3CCN1CCOCC1	aSyn UTR act -80.3
CCCn1c(C)cc(C(=O)CSc2nc3ccccc3c(=O)n2Cc2ccco2)c1C	aSyn UTR act -218.9
Nc1oc2ccccc2c(=O)c1-c1ccc2c(c1)OCO2	aSyn UTR act -75
O=C(Nc1cccnc1)c1ccc(-c2ccc(Cl)cc2)o1	aSyn UTR act -190
O=C(/C=C\c1ccccc1OC(=O)c1ccccc1F)c1cc2ccccc2o1	aSyn UTR act -132
FC(F)Oc1ccc(NC(=S)NC2CCCCCCC2)cc1	aSyn UTR act -93
O=C(/C=C/c1c[nH]c2ccccc12)c1ccccc1	aSyn UTR act -330
O=c1[nH]c(-c2ccco2)nc2sc3c(c12)CCCC3	aSyn UTR act -125.5
COc1ccc(C2=Nn3c(nnc3-c3ccccn3)SC2)cc1OC	none
O=C(O)CC(=O)Nc1ccc(Oc2ccc(C(F)(F)F)cn2)c(Cl)c1	none
Brc1ccc(-c2nc(-c3ccncc3)no2)cc1	aSyn UTR act -184
Cc1ccc(N2C(=O)c3n[nH]c(C)c3C2c2ccco2)cc1 (stereo unspecified)	aSyn UTR act -65
COC(=O)N1N=C(c2ccc(Br)cc2)CC1(O)C(F)(F)F (stereo unspecified)	aSyn UTR act -126
Cc1cccc(/C=C(\C(=O)C(=O)O)c2ccc3ccccc3n2)c1	aSyn UTR act -118.4
O=c1[nH]c(N/N=C/c2ccc(O)cc2)nc2ccccc12	aSyn UTR act -157.8
CCCC(=O)Nc1nc2ccc(C(=O)OCC)cc2s1	aSyn UTR act -136
COc1ccc2cc(C3OCCO3)c(Cl)nc2c1	aSyn UTR act -108
Cc1ccc(-c2nc3ncccn3c2Nc2ccc3c(c2)OCCO3)cc1	aSyn UTR act -64.0
N/C(=N\OC(=O)c1cc(Cl)ccc1Cl)c1cccnc1	aSyn UTR act -131
CCOC(=O)c1c(C)[nH]c(C(=O)NNC(=O)c2ccccc2)c1C	aSyn UTR act -67.1
CS(=O)(=O)Nc1cccc(C2=NN(S(C)(=O)=O)C(c3ccc4c(c3)OCO4)C2)c1 (stereo unspecified)	aSyn UTR act -85.9
Nc1nc(COc2ccc(Cl)cc2)cs1	aSyn UTR act -93.0
COc1ccc(C(=O)Nc2ccnc(-c3cccnc3)n2)cc1	aSyn UTR act -166
COc1ccc(CC(=O)NCc2ccc(-n3cccc3)cc2)cc1OC	none
O=C(N/N=C/c1cccs1)c1ccc2c(c1)OCO2	aSyn UTR act -65
COc1ccc2cc(OCC(=O)NNC(=O)Nc3ccc(C(C)=O)cc3)ccc2c1	aSyn UTR act -88
COc1ccc(NC(=O)C#Cc2ccccc2)cc1OC	aSyn UTR act -212.3
COC(=O)C1CCCCN1C(=O)c1ccc2oc(Cc3ccccc3)nc2c1 (stereo unspecified)	aSyn UTR act -87.9
COc1ccc(C(=O)C(CN2CCCC2)c2ccccc2)cc1 (stereo unspecified)	aSyn UTR act -112
COc1ccc(C2CC2/C(=N/OC(=O)c2cccs2)c2ccccc2)cc1 (stereo unspecified)	aSyn UTR act -153
COc1ccc2nc(SCc3cccc(C)c3)nc(C)c2c1	aSyn UTR act -106
CC(=O)CSc1ncnc2c1oc1ccccc12	aSyn UTR act -65
Cc1ccccc1/C=N\NC(=O)c1ccccc1-n1cccc1	aSyn UTR act -65.4
COc1ccc(CNc2nc3ccccc3n2C)c(O)c1	aSyn UTR act -133
COc1ccccc1Nc1nc2ccc(C)cc2cc1C#N	aSyn UTR act -87.2
O=[N+]([O-])c1ccc2nc(/C=C/c3ccc(Cl)cc3)[nH]c2c1	aSyn UTR act -151
COc1ccccc1Oc1ccc(N/C=C/C(=O)c2ccco2)cc1	aSyn UTR act -199
COc1nc(N/N=C/c2ccc(-c3ccccc3[N+](=O)[O-])o2)nc(N2CCOCC2)n1	aSyn UTR act -105
CCCCN=C1NN=C(c2cccc([N+](=O)[O-])c2)CS1	aSyn UTR act -68
COc1cccc(OCc2cc(C(=O)N3CCCC3c3ccccn3)no2)c1 (stereo unspecified)	aSyn UTR act -84
CCOc1ccc(-c2cc(CCCC(=O)NCc3ccco3)no2)cc1	none
COc1ccc(-n2nc([N+](=O)[O-])c(=NCCC3=CCCCC3)n2O)cc1	aSyn UTR act -82
Cn1nccc1C(=O)Nc1ccc2c(c1)OCO2	aSyn UTR act -115
CCOC(=O)CNC(=O)c1sc(NC(=O)c2ccccc2F)nc1C	aSyn UTR act -151
COc1ccccc1N(CC(=O)N/N=C/c1c(O)ccc2ccccc12)S(C)(=O)=O	none
Cc1ccc(NC(=O)/C(C#N)=C(\N)C(Cl)(Cl)Cl)nc1	aSyn UTR act -68
COC(=O)Cc1c(OC)ccn(CCc2c[nH]c3ccccc23)c1=O	aSyn UTR act -149.3
CNc1nc(-c2ccccc2)[n+](-c2ccc(C)cc2)s1	aSyn UTR act -116
Clc1ccc(OCc2nnc(-c3ccccc3Br)o2)c(Cl)c1	aSyn UTR act -144.1
O=C(/C=C/c1cn(-c2ccccc2)nc1-c1cccnc1)c1ccco1	aSyn UTR act -63.4
Cc1cnc(C(=O)Nc2ccc(N3CCCCC3)cc2)cn1	aSyn UTR act -135
CCOc1ccc(NC(=O)c2ccccc2CO)cc1	aSyn UTR act -85.7
CCOC(=O)/C(C#N)=C1/C=CN(c2ccc(C)cc2)C=N1	aSyn UTR act -97
COc1ccc(N(C(=O)c2cnccn2)C(C(=O)NCc2ccccc2)c2ccc(O)cc2)cc1 (stereo unspecified)	aSyn UTR act -76
Cc1cc(C)n2nc(-c3ccc(F)cc3)nc2n1	aSyn UTR act -109.4
COC(=O)c1ccc2c(c1)C(=O)/C(=C/c1ccc(C)cc1)O2	aSyn UTR act -143.2
CN(C)c1ccc(NC(=O)c2ccc(Cn3cc([N+](=O)[O-])cn3)cc2)cc1	aSyn UTR act -73
Clc1ccccc1-c1nnc(-c2ccccc2Cl)o1	aSyn UTR act -158
Cn1nc(C(=O)Nc2ccc(S(=O)(=O)NCc3ccco3)cc2)c2ccccc2c1=O	aSyn UTR act -96
CCOC(=O)c1cnc(NCc2ccccc2)nc1C	aSyn UTR act -73.1
Cc1ccc(-c2nc3ccccc3[nH]2)cn1	aSyn UTR act -99
COc1cc(/C=C2/C(=N)N3N=C(CC(=O)N4CCOCC4)SC3=NC2=O)ccc1OCc1ccccc1	aSyn UTR act -129
COC(=O)c1ccc(N2C(=O)CC(SCCN)C2=O)cc1 (stereo unspecified)	aSyn UTR act -84
Cc1noc(NC(=O)c2ccc(Cl)cc2)c1Cl	aSyn UTR act -70
O=C(c1cc(-c2ccccc2O)on1)N1CCCCCC1	aSyn UTR act -140.1
C=CCNC(=O)c1ccc(-c2cccc([N+](=O)[O-])c2)o1	aSyn UTR act -115.3
C=CCn1c(=S)[nH]c2scc(-c3ccc(C)o3)c2c1=O	aSyn UTR act -69
O=C(NN=C1CCCCCC1)c1cccs1	aSyn UTR act -75
CCCNC(=O)C(=O)Nc1ccc2c(c1)N(S(=O)(=O)c1cccs1)CCC2	aSyn UTR act -79.4
O=C1C=CCC(/C=C/c2ccccc2)O1 (stereo unspecified)	aSyn UTR act -104
COc1ccc(-c2nn(-c3ccccc3)cc2/C=N/NC(=O)c2cccc(S(=O)(=O)Nc3ccccc3Cl)c2)cc1	aSyn UTR act -77.5
O=C(NCc1ccco1)c1cc(-c2ccc(F)cc2)on1	aSyn UTR act -198
